Measurements: ChEMBL document CHEMBL4513216, “Probing the Open Global Health Chemical Diversity Library for Multistage-Active Starting Points for Next-Generation Antimalarials” (ACS Infect Dis, 2020)
Screen size: about 69,000 compounds; about 8,600 (12%) showed an effect of 50% or more. The sample as a whole holds a higher share of strong results than the screen did.

What follows are molecules tested on Plasmodium berghei (assay: Screen against P. berghei liver stage (PbLuc), transformed with Luciferase, at 10uM). Details: tested at 10 uM.
Format: functional, HepG2

SMILES | INHIBITION [%]
CC(CNC(=O)N(C)Cc1ccco1)N1CCc2sccc2C1 (configuration not stated) | 11.4
Cc1cnn(CC2CN(CC(=O)Nc3nccs3)CCO2)c1 (configuration not stated) | 29.6
Cc1nn(C)c(N(C)C)c1CNC1CCCCNC1=O (configuration not stated) | 5.42
CSc1ccc(NS(=O)(=O)c2cnn(C)c2)cn1 | 1.81
CN(C)C(=O)CC1CC2(CCN(Cc3ccoc3)CC2)c2ccccc21 (configuration not stated) | -6.23
COc1c(C2CCCN2C(=O)c2ccc3[nH]cnc3c2)c(C)nn1C (configuration not stated) | -2.19
Cc1cccc(OCCC(=O)NCC2CN(C)CCO2)c1C (configuration not stated) | -36.85
CNC(=O)CNC(=O)NCc1cc2c(s1)CCC(C)(C)C2 | 26.1
Cc1cc(NC(=O)CNC2CCc3ncnn3C2)no1 (configuration not stated) | 17.4
O=S1(=O)CCN(Cc2cccnc2)[C@H]2CCN(c3ncccn3)CC[C@H]21 | 46.8
O=C1CC(c2ccc(Cl)c(Cl)c2)c2c(n3ccsc3nc2=O)N1 (configuration not stated) | 36.2
Cc1nc(NCC2CC2)nc2c1COCC21CCN(C)C1 (configuration not stated) | 31.3
Cc1cc2nc(C(C)C)cc(N3CCC(O)CC3)n2n1 | 11.3
c1ccc2c(CC3CN(Cc4nccs4)CCO3)cccc2c1 (configuration not stated) | 53.3
CC(C)COCC(NC(=O)c1cnccn1)c1ccco1 (configuration not stated) | -26.6
O=C(N1CCCC1)N1CCN(Cc2cccnc2)c2ncccc2C1 | 31.2
O=C(NCCc1cccs1)[C@H]1CO[C@H]2CCNC[C@H]2C1 | 39.8
CCCn1c(NCCc2ccccc2)nc2c(C)nn(C)c2c1=O | 64.8
Cc1ccc(C(=O)Nc2c(C(=O)N(C)C)nn(C)c2C)cc1C | 35
O=C(C1=CCCCC1)N1CCC2(CC1)COC(COc1ccccn1)C2 (configuration not stated) | 3.41
Cc1cc(Cl)ccc1NCC(=O)Nc1cc(C(C)(C)C)no1 | 24.7
Cc1cnn(C2CCCN(C(=O)CCc3nccs3)C2)c1 (configuration not stated) | 63.9

SMILES | INHIBITION [%]
N#Cc1cccc(N2CCCC3(CNCCO3)C2)n1 (configuration not stated) | 51.2
CC(C)c1noc(CCCC(=O)NCC2CCS(=O)(=O)C2)n1 (configuration not stated) | 21.6
O=C(c1ncncc1Cl)N1CCN(c2ccc(Cl)cc2)CC1 | 44
Cn1cccc1C(=O)NC(C)(C(N)=O)c1cccc(Cl)c1 (configuration not stated) | 11.5
O=C(c1cc2c(s1)CCCC2)N1CCCC1Cn1cccn1 (configuration not stated) | 0.411
O=C1N(CC2CCCC2)CCC12CCN(c1ncc(F)cn1)CC2 | 8.74
Cc1nc(CN2C(=O)COC3(CCN(Cc4ccco4)CC3)C2C)cs1 (configuration not stated) | -4.86
CNC(=O)CC1CC2(CCNCC2)c2cc(F)ccc21 (configuration not stated) | 44.8
N#Cc1ccc(F)c(CN2CCNC(=O)C2c2cccs2)c1 (configuration not stated) | 23.1
CC(=O)Nc1ccc(SCC(O)COCc2ccccc2)cc1 (configuration not stated) | 16.6
CC(C)[C@H](Nc1cc(-c2ccncc2)nc2ccnn12)C(N)=O | 25.5
CC[C@@H]1C[C@H](C(F)(F)F)n2nc(C3CCN(S(=O)(=O)CC)CC3)cc2N1 | 46
Cc1ccc(C(CCNCCCN(C)C)C2CCOC(C)(C)C2)cc1 (configuration not stated) | 32.3
COc1ccc(-c2nc(C)cc(SCC(N)=O)n2)cc1 | 85.5
COCCN1CCCC(c2ccnc3c(C(N)=O)cnn23)C1 (configuration not stated) | 37.7
O=C(CC1CCCC1)NCCS(=O)(=O)N1CCN(c2ncccn2)CC1 | -73.6
NCc1cnn(-c2ccccc2C(=O)N2CCCC(C(N)=O)C2)c1 (configuration not stated) | 9.05
CNC(=O)CN(C(=O)c1ccccc1)[C@H]1C[C@H]2CCOC[C@H]2C1 | 8.61
Cc1ncc(CN2CCOC(c3ccc(-c4ccccc4F)cn3)C2)s1 (configuration not stated) | 95.3
N#CC(NC(=O)CC(F)(F)F)c1ccsc1 (configuration not stated) | -3.68
COc1cccc(OCCNCc2ccccc2)c1 | 51.5
Cc1ccc2nc(C)cc(C(=O)N[C@H]3COC[C@@H]3N3CCOCC3)c2c1 | 66.5

SMILES | INHIBITION [%]
CN(Cc1cccnc1)C[C@@H]1OC[C@H]2CN(Cc3ccoc3)CC[C@H]21 | 2.79
Cc1cccc(N2CCOCC3(C2)CN(c2cncnc2)C(=O)CO3)n1 (configuration not stated) | 33.5
CN(Cc1ccco1)C[C@H]1OC[C@@H]2CCN(Cc3ccncc3)C[C@@H]21 | -46.8
O=C(c1cccc(F)c1)N1CCC2(CC1)CN(c1ccccn1)CCO2 | 57.9
CN(C)CCNC(=O)c1cc(-c2cnc(N3CCOCC3)nc2)cn1C | 19.4
C[C@@H]1CN(CCOc2ccc(Cl)cc2)CC[C@@]1(O)C1CCOCC1 | -17.8
Cc1cccc(N(CCC(N)=O)C(=O)c2cc(-n3cccn3)ccn2)c1 | 8.92
O=C1CC2(CCCCN2C(=O)c2ccoc2)CN1Cc1ccccc1 (configuration not stated) | 24.8
Cc1csc(N2CCCN(C(=O)c3cccs3)CC2)n1 | 29.2
COc1cccc(C=CCCN2CCN(S(C)(=O)=O)CC2)c1 | -104
CCOCC1CN(C(=O)c2ccoc2)Cc2cnn(C)c21 (configuration not stated) | 15.6
CC(C)(C)n1nnnc1CN(CCc1ccccc1)Cc1ccccc1 | 65.7
COc1cc(C)ccc1S(=O)(=O)N1CC[C@](C)(O)[C@H](C)C1 | 25.5
Cc1nn(-c2ccccc2)cc1C(=O)N1CCCC(n2cccn2)C1 (configuration not stated) | 66.4
NC(=O)NC(=O)CN1CCN(CC2CC2)c2ccccc21 | 35.3
c1ccc(COC[C@@]23CCC[C@@H]2CN(Cc2ccccn2)C3)nc1 | -7.94
Cc1ccc(Nc2nccc(C3CCN(C(=O)CN)C3)n2)nc1 (configuration not stated) | 58.1
CSC(C)(C)CNC(=O)NC1CCC1 | 34.6
O=C(c1cccnc1)N1CCCC1C1CCN(Cc2ccccc2)CC1 (configuration not stated) | 73.6
CN(C)Cc1ccccc1CN(C)C(=O)c1ccoc1 | 11.1
CN(C)c1cc(C(=O)N2CCCC2c2cnn(C)c2)ccn1 (configuration not stated) | 22.3
CN(C)C(=O)c1c[nH]nc1C1CCN(S(=O)(=O)c2ccccc2)CC1 | -36.4

SMILES | INHIBITION [%]
Cc1cnc(C)c(-c2cc(O)c3c(c2)CN(c2nccs2)CCO3)n1 | 28.5
Cc1cnn(CC2CCCN2CC(=O)NCc2ccccn2)c1 (configuration not stated) | -28.9
CC(=O)N[C@@H]1CN(C(=O)c2csc(C(C)C)n2)C[C@H]1C(C)C | 9.87
CC(C)(C)CC(NC(=O)N1CCC(C(N)=O)CC1)C(F)(F)F (configuration not stated) | -50.7
CC(=O)N1CCCC2(C1)CN(C(=O)Cc1ccccc1)CCO2 (configuration not stated) | 41.6
Cc1n[nH]c(C)c1NC(=O)CN1CCc2c(nc(C(C)C)n2C)C1 | -2.48
COCCN(Cc1ccccc1)C(=O)c1cnn(C)c1C | 81.5
O=C(NCCc1nc(C2CC2)no1)[C@H]1CNC[C@H](C(=O)N2CCCC2)C1 | -31.3
O=C(c1cc(C2CC2)on1)N1C[C@@H]2COC[C@]2(COc2cccnc2)C1 | 72
Cc1cnn(CCC(=O)N2CCN(c3ccc(C#N)cn3)CC2)c1 | 5.9
COCCN1C(=O)C2(CCC(C(=O)Nc3ccc(C)cc3)CC2)N=C1C (configuration not stated) | 31.4
CCOc1cccc(C(=O)Nc2ccncc2)c1 | 50.3
CC(C)[C@@H]1CN(c2ccc(F)cn2)C[C@H]1NS(C)(=O)=O | 30.9
COCCn1cnc2c(F)cc(Br)cc2c1=O | 47.4
COc1cc(N2CCC3(CCCN(C(=O)c4cnccn4)C3)C2)ncn1 (configuration not stated) | 10.6
CCn1cc(CN2CCC(O)(Cn3ccc4ncccc43)CC2)cn1 | 38.8
Cc1cc(C(=O)N2CCN(c3ccncc3Cl)CC2)n(C)n1 | 10.3
COc1ccc(C2Nc3ccccc3C3=NCCCN32)cc1OC (configuration not stated) | 54
Cc1noc2nc3c(c(C(=O)/N=c4\[nH]ncs4)c12)CCC3 | 32.8
Cn1c(C(=O)N(CC(N)=O)C2CCCC2)cc(Cl)c1Cl | -25.6
Cc1cccc(C(=O)N2CCCN(CCCSCC#N)CC2)c1 | 59.2
Fc1cccc(CNCC2OCCc3cn(CC4CCOCC4)nc32)c1 (configuration not stated) | 68.4

SMILES | INHIBITION [%]
O=c1[nH]c(N2CCOCC2)nc2c1CN(Cc1cccnc1)CC2 | -4.51
CN1CCN(c2nc(-c3cnn(C)c3)cs2)CC1 | -1.45
CC(C)[C@@H]1CN(C(=O)C2(c3ccccc3)CCN(C)CC2)C[C@H]1C(=O)O | 64
CCC(C)NC(=O)c1cc(S(=O)(=O)N2CCCC2)c(C)s1 (configuration not stated) | 28.3
CC(C)(C)NC(=O)c1ccc(COCC(F)(F)F)o1 | 14.2
COCC(=O)NCCSCCOc1cccc(Br)c1 | 18
CCOc1ccc(C(=O)CCC(=O)N(C)Cc2cnccn2)cc1C | 40.6
C1CCN(c2nc(N3CCOCC3)nc3[nH]nnc23)CC1 | 36.7
CN(C)CCNCCC(Cc1ccccc1)C1CCOC(C)(C)C1 (configuration not stated) | 23.1
COC(=O)[C@@H](NC(=O)c1snnc1-c1ccc(OC)cc1)C(C)C | 24.7
COc1cc(CNC(=O)COC2CCCCC2)ccc1O | 26.5
Cn1cc([C@@H]2CN(S(=O)(=O)c3ccccc3F)C[C@H]2N)c2ccncc21 | 18
Cc1nc(CN2CCCC(CCc3ccccc3F)C2)c[nH]1 (configuration not stated) | 57.6
COc1ccc(CN2CC[C@H](NC(C)=O)[C@@H](O)CC2)c(F)c1 | 38.2
CC(C)c1ccc(OCCC(=O)N2CCC(C(N)=O)CC2)cc1 | 32.2
CC(C)NC(=O)N1CCC2(CC(=O)N(c3cccc(F)c3)C2)C1 (configuration not stated) | 7.65
CN(CCCc1nccn1C)c1nccc(-c2cc(C(=O)O)ccn2)n1 | 14
O=C1CC[C@H]2[C@H](CCN2C(=O)C2CCOC2)N1Cc1ccncc1 (some centres not stated) | 54.7
Cc1cc(C(=O)NCC(c2ccsc2)N(C)C)no1 (configuration not stated) | 24
